TIM10 inh: growth inhibitors of isogenic TIM10 control yeast, primary screen, counter-screen for tim10-1 yeast inhibitor project, luminescence, uHTS | S. cerevisiae TIM10 strain growth, BacTiter-Glo luminescence, 24 h | 1.4% of 330,000 active | inhibition, % at 10 µM | AID 463195, 2010;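 active = inhibition of 40% or more at the single tested concentration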;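 note: wild-type TIM10 isogenic control strain grown at permissive 25 °C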
tim10-1 inh: growth inhibitors of tim10-1 mutant yeast, primary screen, luminescence, uHTS. inhibition, % at 20 µM. AID 463190, 2010. 2.2% of 330,000 active. S. cerevisiae tim10-1 ts strain growth, BacTiter-Glo, 24 h;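 active = inhibition of at least 40%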;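 note: mutant grown at 25 °C; 0% = DMSO wells with yeast and 100% = wells holding no yeast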
tim23-1 inh: growth inhibitors of tim23-1 mutant yeast, primary screen, luminescence, uHTS. S. cerevisiae tim23-1 growth, BacTiter-Glo luminescence, 24 h. inhibition, % at 20 µM. 1.3% of 330,000 active. AID 463212, 2010;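 active = growth inhibition of the mutant yeast at or above 50%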;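 note: temperature-sensitive mutant grown at 25 °C; plate controls were DMSO-treated mutant yeast for no effect and medium wells lacking yeast for full effect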
SKKanGAS inh: S. pyogenes SKKanGAS growth inhibitors in kanamycin, primary screen, streptokinase expression inhibitor project, SKKanGAS strain, BacTiter-Glo luminescence; 6 h; inhibition, % at 7.5 µM; 1.3% of 300,000 active;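 active = mean replicate score, as percent of positive control median, at least 50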;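 note: strain carries kanamycin resistance gene driven by streptokinase promoter and grows in 40 µg/ml kanamycin; loss of luminescence reflects streptokinase promoter inhibition or plain growth inhibition; 0% = median of DMSO wells and 100% = positive control at its reference dose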
NLRP3 yeast inh: NALP3 inflammasome inhibitors in reconstituted yeast, primary screen, luminescence, uHTS | Yeast reconstituted NLRP3/ASC/caspase-1, beta-gal luminescence, 24 h | inhibition, % at 10 µM | 0.39% of 330,000 active | AID 2825, 2010;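 active = inhibition of 50% or more; inactive = inhibition below 50%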;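 note: plate controls were induced DMSO wells for no effect and uninduced yeast grown without galactose for full effect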
NALP3 confirm: NALP3 inhibitors retested in yeast, confirmation, luminescence, single concentration; shares compounds with NLRP3 yeast inh; AID 435006, 2010; inhibition, % at 10 µM; yeast expressing human NALP3; 81% of 1,300 active; in the data active = inhibition above about 48%
Casp1 ASC ctr: CASP1-PYCARD signaling inhibition in yeast, confirmatory test, counterassay for NLRP3 inhibitor program, one-dose. shares compounds with NLRP3 yeast inh. AID 488784, 2010. 66% of 1,000 active. inhibition, % at 10 µM. yeast expressing Caspase-1-ASC, luminescence counter screen
NALP3 yeast rt: NALP3 inhibitors in yeast, repeat test, confirmation, luminescence, single concentration, retest; shares compounds with NLRP3 yeast inh; yeast expressing human NALP3, luminescence read-out; inhibition, % at 10 µM; 53% of 1,000 active
tim10-1 confirm: growth inhibitors of tim10-1 mutant yeast, confirmation, single concentration, luminescence, S. cerevisiae; S. cerevisiae tim10-1 ts strain growth, BacTiter-Glo, 24 h; AID 463213, 2010; shares compounds with tim10-1 inh; inhibition, % at 20 µM; 56% of 7,400 active;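 active = inhibition of yeast growth at or above a set limit in either of two repeat tests at 20 µM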;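 note: tim10-1 mutant grown at permissive 25 °C to find synthetic lethal compounds; 0% = DMSO yeast wells and 100% = medium wells without yeast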
TIM10 conf: growth inhibitors of wild-type TIM10 yeast, confirmation, counter-screen for tim10-1 synthetic lethality project, single concentration, luminescence, S. cerevisiae | shares compounds with TIM10 inh | S. cerevisiae tim10 strain growth, BacTiter-Glo luminescence, 24 h | inhibition, % at 10 µM | 63% of 4,600 active | AID 463215, 2010;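 active = inhibition of yeast growth at or above a set limit in either of two replicates at 10 µM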;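 note: this counterscreen used the strain with wild-type TIM10; 0% = yeast with DMSO and 100% = medium wells lacking yeast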
tim23-1 confirm: tim23-1 mutant yeast growth inhibitors, confirmation, luminescence, single concentration; S. cerevisiae tim23-1 growth, BacTiter-Glo luminescence, 24 h; shares compounds with tim23-1 inh; 83% of 4,400 active; inhibition, % at 20 µM;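 active = inhibition above about 39% in either of two replicate wells at 20 µM, limit read from the data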;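 note: temperature-sensitive tim23-1 mutant grown at 25 °C; 0% = DMSO wells with yeast and 100% = medium wells without yeast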
Active calls of the source: *. Shown are actives, neighbours in structure and some others; about 4.6% of the full set was active somewhere. Cut-off read from the data, not from the text of the source, unless noted: active = inhibition above about 50%; inactive = the rest.

What do the screens show for `O=Nc1c(-c2c(O)[nH]c3cc(Br)ccc23)[nH]c2ccccc12`?
TIM10 inh: 32; tim10-1 inh: 9; tim23-1 inh: 51*; SKKanGAS inh: 95*; NLRP3 yeast inh: 67*; NALP3 confirm: 71*; Casp1 ASC ctr: 56*; NALP3 yeast rt: 64*; tim23-1 confirm: 57*

What do the screens show for `N#C/C(=C\c1ccc([N+](=O)[O-])cc1)c1ccccn1`?
TIM10 inh: 52*; tim10-1 inh: 46*; tim23-1 inh: 65*; SKKanGAS inh: -3; NLRP3 yeast inh: 55*; NALP3 confirm: 56*; Casp1 ASC ctr: 39; NALP3 yeast rt: 49; tim10-1 confirm: 60*; TIM10 conf: 57*; tim23-1 confirm: 58*

Results for CN(Cc1ccccc1Cl)C(=O)C1CCC(=O)N(C2CCCCCC2)C1 (configuration not stated) ?
TIM10 inh: 10; tim10-1 inh: 16; tim23-1 inh: 14; SKKanGAS inh: -1; NLRP3 yeast inh: 6

What do the screens show for `Cc1cc(C)c(C)c(S(=O)(=O)N2CCN(C(=O)C3CSC4(C)CCC(=O)N34)CC2)c1C` (configuration not stated)?
TIM10 inh: 22; tim10-1 inh: 6; tim23-1 inh: 17; SKKanGAS inh: 0; NLRP3 yeast inh: 10

Results for c1ccc(-c2ccc(-c3nc(-c4ccccn4)no3)cc2)cc1 ?
TIM10 inh: 29; tim10-1 inh: 46*; tim23-1 inh: 54*; SKKanGAS inh: 18; NLRP3 yeast inh: 53*; NALP3 confirm: 50*; Casp1 ASC ctr: 47; NALP3 yeast rt: 37; tim10-1 confirm: 49*; tim23-1 confirm: 74*

How did O=C(Nc1nc2ccccc2[nH]1)c1ccccc1OC(F)F do in these assays?
TIM10 inh: 14; tim10-1 inh: 21; tim23-1 inh: 23; SKKanGAS inh: 9; NLRP3 yeast inh: 26

How did CN1CCSc2ccc(C(=O)Nc3cccc(F)c3)cc21 do in these assays?
TIM10 inh: 47*; tim10-1 inh: -15; tim23-1 inh: 68*; SKKanGAS inh: -15; NLRP3 yeast inh: 67*; NALP3 confirm: 82*; TIM10 conf: 51*; tim23-1 confirm: 71*

What do the screens show for `CC(C)c1ccc(-c2csc(NC(=O)c3cccs3)c2C(=O)O)cc1`?
TIM10 inh: 81*; tim10-1 inh: 76*; tim23-1 inh: 67*; SKKanGAS inh: 30; NLRP3 yeast inh: 71*; NALP3 confirm: 84*; Casp1 ASC ctr: 76*; NALP3 yeast rt: 74*; tim10-1 confirm: 86*; TIM10 conf: 92*; tim23-1 confirm: 89*

What do the screens show for `Cc1cccc(C)c1NC(=S)NN(Cc1ccccc1)c1ccccc1`?
TIM10 inh: 0; tim10-1 inh: 27; tim23-1 inh: 0; SKKanGAS inh: 17; NLRP3 yeast inh: 11

Results for CCCN(CC1CC1)C(=S)NC(=O)C1CC1 ?
TIM10 inh: -2; tim10-1 inh: 7; tim23-1 inh: 7; SKKanGAS inh: -2; NLRP3 yeast inh: 6

What do the screens show for `COc1ccc2c(c1)CC/C2=N\OC(=O)c1cccc(C)c1`?
TIM10 inh: 83*; tim10-1 inh: 62*; tim23-1 inh: 53*; SKKanGAS inh: -8; NLRP3 yeast inh: 52*; NALP3 confirm: 5; tim10-1 confirm: 41*; TIM10 conf: -13; tim23-1 confirm: 82*

Results for CCOc1ccc(N/C=C/C(=O)c2ccccc2)c([N+](=O)[O-])c1 ?
TIM10 inh: 70*; tim10-1 inh: 38; tim23-1 inh: 57*; SKKanGAS inh: 5; NLRP3 yeast inh: 59*; NALP3 confirm: -27; TIM10 conf: -1; tim23-1 confirm: 77*

How did CCOC(=O)NNc1ccccc1 do in these assays?
TIM10 inh: -41; tim10-1 inh: -32; tim23-1 inh: 4; SKKanGAS inh: 3; NLRP3 yeast inh: 6

How did COc1cn(-c2ccccc2)nc1C(=O)Nc1ccccc1 do in these assays?
TIM10 inh: 18; tim10-1 inh: -11; tim23-1 inh: 19; SKKanGAS inh: -6; NLRP3 yeast inh: 26

What do the screens show for `COc1ccc(OC)c(CN2CCN(C(=O)c3cccc(S(=O)(=O)Nc4ccc(C)cc4)c3)CC2)c1`?
TIM10 inh: 13; tim10-1 inh: -9; tim23-1 inh: 5; SKKanGAS inh: 2; NLRP3 yeast inh: 12

What do the screens show for `O=C(C[n+]1ccccc1)N/N=C/c1cc(Br)cc(Br)c1O`?
TIM10 inh: 56*; tim10-1 inh: 37; tim23-1 inh: 68*; SKKanGAS inh: 102*; NLRP3 yeast inh: 78*; NALP3 confirm: 53*; Casp1 ASC ctr: 87*; NALP3 yeast rt: 77*; TIM10 conf: 68*; tim23-1 confirm: 69*

Results for C[C@@]12C(=O)Nc3ccc(Cl)cc3C(=O)N1[C@H]1c3ccccc3OC[C@@H]1[C@@H]2c1ccccc1 ?
TIM10 inh: 0; tim10-1 inh: 23; tim23-1 inh: 61*; NLRP3 yeast inh: 79*; NALP3 confirm: 91*; Casp1 ASC ctr: 70*; NALP3 yeast rt: 66*; tim23-1 confirm: 57*

How did Cc1sc2nc(C3CC3)nc(SCC(=O)N3CCc4ccccc4C3)c2c1C do in these assays?
TIM10 inh: 23; tim10-1 inh: 38; tim23-1 inh: 29; SKKanGAS inh: 25; NLRP3 yeast inh: 0

Results for CCOc1ccc(S(=O)(=O)N/N=C(\C)c2ccc3c(c2)OCO3)cc1 ?
TIM10 inh: 7; tim10-1 inh: 16; tim23-1 inh: 27; SKKanGAS inh: 0; NLRP3 yeast inh: 11
